Assay results: PubChem BioAssay
The source made the active and inactive calls.

Legend:
[1] = test system: Wnt5a (protein binding on small-molecule microarray); experiment: small molecules binding Wnt5a protein – biophysical, small-molecule microarray, 635/667 nm fluorescence, primary screen (AID 1142); conditions: 635 nm fluorescence, higher = more signal;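 further: fluorescence read at 667 nm with signal to noise per printed feature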
[2] = ATP-based viability of Huh7 replicon cells – cell-based, CellTiter-Glo luminescence, basal, 48 h, cytotoxicity control for HCV replication inhibitor project, primary screen (AID 1143); conditions: higher = more signal, called active from +8 up or from −8 down;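 further: Huh7 hepatoma cells carrying a hepatitis C replication reporter with no stimulus; test concentration not given here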
[3] = basal CRE-LacZ reporter activity in PC12 – cell-based, unstimulated, primary screen (AID 1145); conditions: no forskolin, luminescence, 4.5 h, higher = more signal, called active from +8 up or from −8 down
[4] = forskolin-driven CRE-LacZ activity in PC12 – cell-based, CRE-LacZ reporter, forskolin-stimulated, primary screen (AID 1146); conditions: luminescence, 4.5 h, higher = more signal, called active from +8 up or from −8 down;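 further: PC12 cells with 6xCRE LacZ reporter stimulated by forskolin 10 µM; beta-galactosidase reporter signal reflecting CREB driven transcription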
[5] = molecular target: Streptavidin (Streptomyces avidinii) (UniProt P22629); experiment: compounds binding control protein streptavidin – biophysical, small-molecule microarray, 635/667 nm fluorescence, artefact control for SMM compound annotation, primary screen (AID 1147); conditions: higher = more signal;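 further: signal reflects streptavidin binding to arrayed compounds as a control protein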
[6] = probe aInhba binding on compound microarray – biochemical, small-molecule microarray, 635/667 nm fluorescence, primary screen (AID 1148); conditions: higher = more signal;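 further: score merges 667nm spot fluorescence with signal-to-noise for antibody binding to printed compounds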
Torsin-1A (Homo sapiens) [7] = molecular target: Torsin-1A (Homo sapiens) (UniProt O14656); experiment: TOR1A wild-type binding on microarray – cell lysate, small-molecule microarray, lysate, 635/667 nm, primary screen (AID 1149); conditions: COS7 hTOR1A-WT lysate, 635 nm fluorescence, higher = more signal
Torsin-1A (Homo sapiens) [8] = molecular target: Torsin-1A (Homo sapiens) (UniProt O14656); experiment: torsin A mutant lysate binding on microarrays – cell lysate, small-molecule microarray, COS7 lysate, 635/667 nm fluorescence, primary screen (AID 1150); conditions: COS7 hTOR1A mutant lysate, 635 nm fluorescence, higher = more signal;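 further: score pools 667 nm emission and signal to noise measuring lysate protein binding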
[9] = test system: Sonic hedgehog protein (Shh); experiment: Sonic hedgehog microarray binding compounds – biochemical, small-molecule microarray, 635/667 nm fluorescence, primary screen (AID 1151); conditions: 635 nm fluorescence, higher = more signal;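 further: Shh protein binding to compounds spotted on small-molecule microarray slides; score combines spot fluorescence intensity with signal-to-noise across triplicate slides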
[10] = optical density shifts of acrAB sulA E. coli – strain DRC41, OD650, 48 h, E. coli filamentation inducer project, primary screen (AID 1152); conditions: higher = more signal, called active from +8 up or from −8 down;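 further: E. coli MC1000 strain DRC41 lacking acrAB efflux pump and sulA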
[11] = probe aLefty1 binding on compound microarray – biochemical, small-molecule microarray, 635/667 nm fluorescence, primary screen (AID 1153); conditions: higher = more signal;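 further: score merges spot fluorescence with signal-to-noise ratio from the scanned slide images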
[12] = plasmodial surface anion channel blockers, osmotic lysis – cell-based, P. falciparum Indochina, OD700, 1 h, primary screen (AID 1154); conditions: P. falciparum Indochina infected RBC osmotic lysis, higher = more signal, called active from +8 up or from −8 down
[13] = plasmodial surface anion channel blockers, osmotic lysis – cell-based, P. falciparum Indochina, OD700, 2 h, primary screen (AID 1155);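 further: lysis reports solute entry through the parasite surface anion channel PSAC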; conditions: P. falciparum Indochina infected erythrocytes, higher = more signal, called active from +8 up or from −8 down
[14] = changes in parasitized red cell lysis, either direction – P. falciparum Indochina, OD700, 3 h, PSAC antagonist project, primary screen (AID 1156); conditions: P. falciparum-infected erythrocytes, osmotic lysis, higher = more signal, called active from +8 up or from −8 down
[15] = plasmodial surface anion channel blockers, osmotic lysis – cell-based, P. falciparum Indochina, OD700, 18 h, primary screen (AID 1157); conditions: P. falciparum Indochina infected erythrocytes, osmotic lysis OD700, 18 h; higher = more signal, called active from +8 up or from −8 down
[16] = S6 kinase pathway phospho-S6 level changes – cell-based, A549, cytoblot, luminescence, serum-stimulated, primary screen (AID 1158); conditions: 5 h, higher = more signal;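 further: serum-stimulated A549 lung adenocarcinoma cells; signal is phosphorylated S6 detected by cytoblot immunostaining with HRP secondary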
[17] = molecular target: NADPH oxidase 2 (Homo sapiens) (UniProt P04839); experiment: compounds shifting NOX2 Amplex Red fluorescence – cell-based, HEK293-NOX2, PMA-stimulated, NOX inhibitor project, primary screen (AID 1159); conditions: 45 min, higher = more signal, called active from +8 up or from −8 down; further: test concentration not given here
[18] = molecular target: NADPH oxidase 4 (Homo sapiens) (UniProt Q9NPH5); experiment: compounds shifting NOX4 Amplex Red fluorescence – cell-based, HEK293-NOX4, tetracycline-induced, NOX inhibitor project, primary screen (AID 1160); conditions: HEK293-NOX4, Amplex Red H2O2 fluorescence, 45 min; higher = more signal, called active from +8 up or from −8 down
[19] = molecular target: NADPH oxidase 5 (Homo sapiens) (UniProt Q96PH1); experiment: compounds shifting NOX5 Amplex Red fluorescence – cell-based, HEK293-NOX5, NOX inhibitor project, primary screen (AID 1161); conditions: HEK293-NOX5, ionomycin, 45 min, higher = more signal
[20] = compound effects on lung adenocarcinoma cell viability – A549, calcein-AM fluorescence, 48 h, basal, profiling panel (AID 1162); conditions: higher = more signal; further: test concentration not given here

Sequence of NADPH oxidase 2 (Homo sapiens) (P04839 whole entry, looked up): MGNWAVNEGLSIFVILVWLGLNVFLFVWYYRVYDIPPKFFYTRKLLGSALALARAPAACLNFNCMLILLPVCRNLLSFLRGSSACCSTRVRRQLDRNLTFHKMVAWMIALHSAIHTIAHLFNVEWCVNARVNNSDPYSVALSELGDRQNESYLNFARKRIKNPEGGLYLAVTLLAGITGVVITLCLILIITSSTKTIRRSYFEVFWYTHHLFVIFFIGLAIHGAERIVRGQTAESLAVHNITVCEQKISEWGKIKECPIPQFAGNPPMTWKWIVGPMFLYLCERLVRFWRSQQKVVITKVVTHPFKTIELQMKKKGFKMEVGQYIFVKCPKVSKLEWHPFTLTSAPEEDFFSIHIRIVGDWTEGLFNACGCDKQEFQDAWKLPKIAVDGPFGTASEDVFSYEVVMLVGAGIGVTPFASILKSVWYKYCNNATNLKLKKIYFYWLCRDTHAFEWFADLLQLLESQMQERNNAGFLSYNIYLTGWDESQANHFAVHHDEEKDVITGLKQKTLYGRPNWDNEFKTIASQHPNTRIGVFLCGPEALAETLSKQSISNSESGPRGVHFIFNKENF
Sequence of NADPH oxidase 5 (Homo sapiens) (Q96PH1 whole entry, looked up): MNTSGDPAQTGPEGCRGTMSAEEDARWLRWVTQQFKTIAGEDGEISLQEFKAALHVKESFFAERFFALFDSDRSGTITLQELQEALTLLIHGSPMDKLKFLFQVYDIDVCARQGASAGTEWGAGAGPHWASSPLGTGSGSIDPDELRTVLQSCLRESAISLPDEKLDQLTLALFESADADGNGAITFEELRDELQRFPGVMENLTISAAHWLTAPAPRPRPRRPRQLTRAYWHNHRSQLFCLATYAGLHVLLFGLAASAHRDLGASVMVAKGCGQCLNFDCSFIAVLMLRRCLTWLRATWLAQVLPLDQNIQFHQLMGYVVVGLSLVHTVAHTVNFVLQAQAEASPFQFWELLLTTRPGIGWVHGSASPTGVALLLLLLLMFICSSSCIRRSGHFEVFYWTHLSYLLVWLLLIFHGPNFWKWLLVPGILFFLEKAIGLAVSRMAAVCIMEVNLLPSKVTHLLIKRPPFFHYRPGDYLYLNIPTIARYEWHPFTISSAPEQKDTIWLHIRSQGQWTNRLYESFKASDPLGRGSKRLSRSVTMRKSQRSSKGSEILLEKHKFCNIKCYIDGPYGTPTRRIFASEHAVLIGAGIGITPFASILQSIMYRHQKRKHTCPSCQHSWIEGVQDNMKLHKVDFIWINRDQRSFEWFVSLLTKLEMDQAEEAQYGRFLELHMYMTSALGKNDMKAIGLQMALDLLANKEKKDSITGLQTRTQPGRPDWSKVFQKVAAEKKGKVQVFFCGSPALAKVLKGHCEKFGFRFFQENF
Sequence of Streptavidin (Streptomyces avidinii) (P22629 whole entry, looked up): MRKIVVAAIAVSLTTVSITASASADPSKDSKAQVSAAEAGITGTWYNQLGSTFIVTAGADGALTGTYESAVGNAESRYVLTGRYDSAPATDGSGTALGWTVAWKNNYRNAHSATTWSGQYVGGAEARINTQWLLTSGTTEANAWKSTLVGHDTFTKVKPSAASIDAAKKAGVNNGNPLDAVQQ
Sequence of NADPH oxidase 4 (Homo sapiens) (Q9NPH5 whole entry, looked up): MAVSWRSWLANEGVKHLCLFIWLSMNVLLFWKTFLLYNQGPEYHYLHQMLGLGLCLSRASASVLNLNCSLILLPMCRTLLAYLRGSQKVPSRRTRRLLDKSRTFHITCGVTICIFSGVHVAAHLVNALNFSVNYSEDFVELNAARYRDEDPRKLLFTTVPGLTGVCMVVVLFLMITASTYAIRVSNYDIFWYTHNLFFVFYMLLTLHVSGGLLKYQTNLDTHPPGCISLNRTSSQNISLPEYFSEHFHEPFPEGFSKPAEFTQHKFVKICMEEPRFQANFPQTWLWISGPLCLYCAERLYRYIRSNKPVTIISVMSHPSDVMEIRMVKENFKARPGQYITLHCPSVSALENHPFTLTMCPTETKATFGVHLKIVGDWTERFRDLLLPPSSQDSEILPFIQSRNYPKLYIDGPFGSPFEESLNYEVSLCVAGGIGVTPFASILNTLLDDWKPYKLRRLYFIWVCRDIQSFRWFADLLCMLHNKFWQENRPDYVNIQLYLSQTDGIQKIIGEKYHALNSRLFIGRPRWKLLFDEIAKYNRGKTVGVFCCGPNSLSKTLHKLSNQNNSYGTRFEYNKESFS
Sequence of Torsin-1A (Homo sapiens) (O14656 whole entry, looked up): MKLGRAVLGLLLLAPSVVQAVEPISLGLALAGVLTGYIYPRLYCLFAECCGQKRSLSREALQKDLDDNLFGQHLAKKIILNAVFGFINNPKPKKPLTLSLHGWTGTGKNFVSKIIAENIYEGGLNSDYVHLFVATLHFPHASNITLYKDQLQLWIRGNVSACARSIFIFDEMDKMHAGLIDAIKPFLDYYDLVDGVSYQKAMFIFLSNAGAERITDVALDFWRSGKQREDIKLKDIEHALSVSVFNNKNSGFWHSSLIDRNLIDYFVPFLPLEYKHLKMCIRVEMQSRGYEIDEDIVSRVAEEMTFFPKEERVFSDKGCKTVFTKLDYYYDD

SMILES	composite z-score [1]	z-score [2]	z-score [3]	z-score [4]	composite z-score [5]	composite z-score [6]	composite z-score (Torsin-1A (Homo sapiens) [7])	composite z-score (Torsin-1A (Homo sapiens) [8])	composite z-score [9]	z-score [10]	composite z-score [11]	z-score [12]	z-score [13]	z-score [14]	z-score [15]	z-score [16]	z-score [17]	z-score [18]	z-score [19]	z-score [20]
COC(=O)C1=CC(c2ccc(CO)cc2)=CC(c2cccs2)N(C)C=C1C(=O)OC (stereo not given)	-0.246	-3.59 (inactive)	-0.348 (inactive)	-0.534 (inactive)	0.295	-0.0471	0.503	0.634	0.335	2.46 (inactive)	0.571	6.76 (inactive)	0.0213 (inactive)	-0.64 (inactive)	-1.49 (inactive)	1.67	-1.48 (inactive)	-2.33 (inactive)	-1.44	0.126
C=CCNC(=O)[C@@H]1[C@H]2C(=O)O[C@H](c3ccccc3)[C@H](c3ccccc3)N2[C@H](c2ccc(O)cc2)[C@@]12C(=O)N(C(=O)OCCOC)c1ccc(C#Cc3ccc(OC)cc3)cc12	0.334	-2.94 (inactive)	-0.203 (inactive)	0.417 (inactive)	0.256	0.0627	0.808	0.54	1.06	1.58 (inactive)	-0.0222	2.52 (inactive)	1.19 (inactive)	-0.264 (inactive)	0.804 (inactive)	-0.0456	0.957 (inactive)	-0.276 (inactive)	1.9	-0.413
COC(=O)c1c2oc(c1C(=O)OC)C(=O)N[C@@H](C(C)C)Cn1nncc1C1(CCCCC1)NC(=O)N[C@H](CO)CC2	-0.0906	-0.475 (inactive)	1.44 (inactive)	-0.575 (inactive)	0.235	-0.195	0.217	-0.422	-0.0256	3.17 (inactive)	-0.235	1.05 (inactive)	1.49 (inactive)	0.168 (inactive)	1.41 (inactive)	0.651	0.234 (inactive)	0.991 (inactive)	-0.162	2.55
COCCOC(=O)N1C(=O)[C@@]2(c3cc(C#CCNC(N)=O)ccc31)[C@H](c1ccccc1OCCO)N1[C@H](c3ccccc3)[C@H](c3ccccc3)OC(=O)[C@H]1[C@@H]2C(=O)Nc1nc2ccccc2s1	0.141	-0.949 (inactive)	0.0653 (inactive)	0.178 (inactive)	0.789	0.061	0.196	0.287	0.312	2.56 (inactive)	0.0943	2.23 (inactive)	-0.226 (inactive)	0.653 (inactive)	-0.809 (inactive)	1.87	1.85 (inactive)	1.5 (inactive)	1.25	0.323
O=C1O[C@H](c2ccccc2)[C@H](c2ccccc2)N2[C@H]1[C@@H](C(=O)NC[C@H](O)c1ccccc1)[C@]1(C(=O)Nc3ccc(C#CC4(O)CCCCCC4)cc31)[C@H]2c1ccc(O)cc1	0.195	-2.13 (inactive)	-0.0607 (inactive)	-0.58 (inactive)	0.26	0.0377	0.704	1.02	1.27	1.46 (inactive)	0.0495	0.519 (inactive)	0.447 (inactive)	0.001 (inactive)	-0.181 (inactive)	0.381	1.68 (inactive)	0.753 (inactive)	1.58	0.97
O=C1N(CCS(=O)(=O)c2ccccc2)Cc2ccccc2[C@@H]2OC(c3ccc(OCCCO)cc3)=N[C@]12Cc1ccccc1	1.14	-3.69 (inactive)	0.927 (inactive)	-1.09 (inactive)	1.66	0.243	0.612	0.29	1.96	0.218 (inactive)	0.327	27.7 (active)	18.5 (active)	3.32 (inactive)	2.53 (inactive)	0.503	-3.23 (inactive)	-0.195 (inactive)	1.01	-1.08
CC(C)N1C(=O)c2ccccc2[C@@H](C(=O)NCc2ccccc2)[C@@H]1c1ccc(CO)cc1	0.0422	-0.144 (inactive)	0.0279 (inactive)	-0.659 (inactive)	-1.17	-0.206	0.81	0.436	-0.49	1.12 (inactive)	-0.15	2.59 (inactive)	0.425 (inactive)	0.884 (inactive)	0.818 (inactive)	0.325	-0.00885 (inactive)	0.454 (inactive)	-0.101	0.538
COc1ccc([Si](C)(C)[C@@H]2[C@@H](CCn3cc(CCO)nn3)O[C@]3(C(=O)N(Cc4ccc(N5C(=O)c6cccc7cccc5c67)cc4)c4ccccc43)[C@H]2C)cc1	0.0378	-7.93 (inactive)	0.353 (inactive)	-1.65 (inactive)	0.256	-0.0529	0.815	0.609	0.907	1.93 (inactive)	0.457	6 (inactive)	0.758 (inactive)	-1.06 (inactive)	-1.22 (inactive)	2.29	2.23 (inactive)	1.62 (inactive)	1.42	-1.32
Cc1ccc(N2C(=O)c3ccccc3[C@](C)(C(=O)NCC(F)(F)F)[C@@H]2c2ccc(CO)cc2)nc1	-0.318	-1.01 (inactive)	0.234 (inactive)	-1.31 (inactive)	-0.763	-0.179	-1.08	-0.727	-1.46	1.49 (inactive)	-0.147	0.57 (inactive)	0.253 (inactive)	-0.317 (inactive)	0.127 (inactive)	0.654	-0.103 (inactive)	-1.56 (inactive)	1.22	0.708
